# Laboratory results as given in PubChem BioAssay (NCATS).
# Values joined by “and” are separate entries in the source; they are usually repeats but may differ in a detail not shown here. Equal entries are not always repeated. Results filed as inconclusive are left out. Active and inactive are the calls of the source. Calls follow the shape of the dose curve; as a rule, active = well fitted inhibition curve with a large enough effect; inconclusive = small, poorly fitted or top-dose-only effect; inactive = flat fitted curve, though single readings scatter. Where a SMILES comes first, the peptide text is derived from it. [ ]: non-standard residue; d: D form. Ala(indol-2-yl) = N[C@@H](Cc1cc2ccccc2[nH]1)C(=O)O; Aib = CC(C)(N)C(=O)O
# Experiment: Primary qHTS for inhibitors of nuclear receptor binding SET domain protein 2 (NSD2) in an isogenic RCH-ACV NSD2 p.E1099K mutant (9B) (AID 1645876); also: nearly all actives have a fitted effect of over 70% in size
# Conditions: RCH-ACV (leukaemia line) NSD2 E1099K (9B) viability, CellTiter-Glo, 72 h; series mostly up to 44.9 µM; activity change, negative = viability loss: at the top concentration
# % is scaled to controls: 0 for no effect and ±100 for the full control effect; potency is read from the fitted curve at half-maximal effect.
Compound,"activity change, negative = viability loss",Potency,outcome
CC(C)(C)[C@]1(O)C[C@@H]2OC(=O)C[C@@]23C(=O)O[C@@H]2OC(=O)[C@@H](O)[C@]213,-2.52% (inactive),–,–
C[C@H]1C/C=C/[C@H]2[C@@H]3O[C@]3(C)[C@@H](C)[C@H]3[C@H](Cc4ccccc4)NC(=O)[C@]32OC(=O)O/C=C/[C@@](C)(O)C1=O,–,632 nM (active),–
CNC(=O)c1cc(C#N)cc(C)c1NC(=O)c1cc(Br)nn1-c1ncccc1Cl,-25.2% (inactive),–,–
OCc1nnc2n1-c1ccc(Cl)cc1C(c1ccccc1Cl)=NC2,–,–,inactive
CN[C@@H]1C[C@H]2O[C@@](C)([C@@H]1OC)n1c3ccccc3c3c4c(c5c6ccccc6n2c5c31)C(=O)NC4,–,37.2 nM (active),–
COC1CC(O[C@H]2CC[C@]3(C=O)C4CC[C@]5(C)[C@@H](C6=CC(=O)OC6)CC[C@]5(O)[C@@H]4CC[C@@H]3C2)OC(C)C1O[C@@H]1O[C@H](CO)[C@@H](O[C@@H]2O[C@H](CO)[C@@H](O)[C@H](O)[C@H]2O)[C@H](O)[C@H]1O (stereo partly specified),–,77.4 nM (active),–
CC[C@@H]1C[C@H]2CC[C@H](O2)[C@H](C)C(=O)O[C@@H](C)C[C@@H]2CC[C@@H](O2)[C@@H](C)C(=O)O[C@H](CC)C[C@H]2CC[C@H](O2)[C@H](C)C(=O)O[C@@H](C)C[C@@H]2CC[C@@H](O2)[C@@H](C)C(=O)O1,–,19.2 nM (active),–
CO[C@@H]1C[C@H](O[C@H]2CC[C@@]3(C)C(CCC4C3CC[C@]3(C)[C@@H](C5=CC(=O)OC5)[C@@H](OC(C)=O)CC43O)C2)O[C@H](C)[C@@H]1O[C@H]1O[C@H](CO[C@@H]2O[C@H](CO)[C@@H](O)[C@H](O)[C@H]2O)[C@@H](O)[C@H](O)[C@H]1O (stereo partly specified),–,346 nM (active),–
CC(=O)O[C@@H]1[C@@H](O)[C@H]2O[C@@H]3C=C(C)[C@@H](O)C[C@]3(CO)[C@]1(C)[C@]21CO1,–,450 nM (active),–
C=C1[C@@H](C)[C@H]2[C@H](Cc3ccccc3)NC(=O)[C@]23[C@H](OC(C)=O)/C=C/[C@](C)(O)C(=O)[C@@H](C)C/C=C/[C@H]3[C@@H]1O,–,728 nM (active),–
c1cncc(OC[C@@H]2CCN2)c1,2% (inactive),–,–
CC(=O)OC[C@]12C[C@H](OC(=O)CC(C)C)C(C)=C[C@H]1O[C@@H]1[C@H](O)C[C@@]2(C)[C@]12CO2,–,632 nM (active),–
CNc1ccc2oc(C[C@H]3O[C@@]4(CC[C@H]3C)O[C@H](C(C)C(=O)c3ccc[nH]3)[C@H](C)C[C@H]4C)nc2c1C(=O)O (stereo partly specified),–,16300 nM (active),–
C[N@@+]1(CC2CC2)CC[C@]23c4c5ccc(O)c4O[C@H]2C(=O)CC[C@@]3(O)[C@H]1C5,–,–,inactive
CC(=O)OC[C@]12C[C@H](OC(=O)CC(C)C)C(C)=C[C@H]1O[C@@H]1[C@H](O)[C@@H](O)[C@@]2(C)[C@]12CO2,–,25.2 nM (active),–
CC(C)(NC(=O)[C@@H](N)Cc1ccc(O)cc1)C(=O)N[C@@H](Cc1cc2ccccc2[nH]1)C(=O)N[C@@H](Cc1ccccc1)C(=O)O (H-Y[Aib][Ala(indol-2-yl)]F-OH),-7% [at 9.23 µM] (inactive),–,–

Compound,"activity change, negative = viability loss",Potency,outcome
C[C@]12CC[C@H](O)C[C@H]1CC[C@@H]1[C@@H]2[C@H](O)C(=O)[C@]2(C)[C@@H](c3ccc(=O)oc3)CC[C@]12O,–,20.5 nM (active),–
CC[C@H]1C2CC3[C@@H]4N(C)c5ccccc5[C@]45C[C@@H]([C@H]2[C@H]5O)N3[C@@H]1O,-18.9% (inactive),–,–
CC(=O)OC[C@]12C[C@H](OC(=O)CC(C)C)C(C)=C[C@H]1O[C@@H]1[C@H](O)[C@@H](OC(C)=O)[C@@]2(C)[C@@]12CO2,–,22.4 nM (active),–
CC1=C[C@H]2O[C@@H]3C[C@H]4OC(=O)/C=C/C=C/C(=O)OCC/C(C)=C/C(=O)OC[C@@]2(CC1)[C@]4(C)[C@]31CO1,–,5.6 nM (active),–
C=C(CO)C(=O)O[C@H]1CC(=C)[C@@H]2C[C@H](O)C(=C)[C@@H]2[C@H]2OC(=O)C(=C)[C@@H]21,–,4500 nM (active),–
CC1CCCC(=O)CCC/C=C/c2cc(O)cc(O)c2C(=O)O1 (stereo unspecified),-25.6% (inactive),–,–
O=C(OC[C@H]1O[C@@H](Oc2ccc(O)cc2CO)[C@H](O)[C@@H](O)[C@@H]1O)c1ccccc1,-11.3% [at 17.3 µM] (inactive),–,–
CC[C@@]1(O)C(=O)OCc2c1cc1n(c2=O)Cc2cc3c(OC)cccc3nc2-1,–,7.1 nM (active),–
CC(=O)OC[C@]12C[C@H](O)C(C)=C[C@H]1O[C@@H]1[C@H](O)[C@@H](O)[C@@]2(C)[C@]12CO2,–,898 nM (active),–
CC[C@H]1C[C@@H]2CC[C@@H](O2)[C@@H](C)C(=O)O[C@H](CC)C[C@H]2CC[C@H](O2)[C@H](C)C(=O)O[C@@H](C)C[C@@H]2CC[C@@H](O2)[C@@H](C)C(=O)O[C@H](CC)C[C@H]2CC[C@H](O2)[C@H](C)C(=O)O1,–,10.8 nM (active),–
CC(=O)OC[C@]12C[C@H](O)C(C)=C[C@H]1O[C@@H]1[C@H](O)[C@@H](OC(C)=O)[C@@]2(C)[C@]12CO2,–,6.4 nM (active),–
CO[C@H]1[C@H](O)[C@H](O[C@H]2CC[C@]3(C=O)C4CC[C@]5(C)[C@H](C6=CC(=O)OC6)CC[C@]5(O)C4CC[C@@H]3C2)O[C@@H](C)[C@@H]1O (stereo partly specified),–,15.9 nM (active),–
C[C@H]1O[C@@H](n2cnc3c(N)ncnc32)C[C@@H]1O,-15.5% (inactive),–,–
CO[C@H]1[C@@H](O)[C@@H](C)O[C@@H](O[C@@H]2C=C3C(OC(C)=O)CC4(O)C(CC[C@]5(C)[C@@H](C6=CC(=O)OC6)CC[C@]45O)[C@@]3(C)CC2)[C@@H]1O (stereo partly specified),–,48.3 nM (active),–
CN(C)c1cc2c(cc1Sc1nc3c(N)nccc3n1CCNCC(C)(C)C)OCO2,–,459 nM (active) and 662 nM (active),–
